PubChem BioAssay AID1159580 (chemical genetic matrix, 2015)
Several values for one entry are separate records, joined by “and”; a condition that tells them apart may be missing. Equal values may be shown once. About 2,000 (36%) of roughly 5,500 compounds were called active. Another 18% or so got no clear call; they are omitted. Cut-off read from the data, not from the text of the source: active = normalized growth mostly below about 0.91 (no sharp cut-off); inconclusive = no clear call, values can overlap the other calls; inactive = mostly above about 0.92. This is one part of the list.

Test: chemical genetic growth profiling, strain panel (AID 1159580);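 note: tested at 20 µM; growth read once vehicle control cultures reached saturation at 30 °C; 1 = growth at the plate median or of vehicle wells; lower values mean less growth of the strain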
Settings: S. cerevisiae deletion strains, growth OD

Measured: normalized growth

C[C@]12C=CC(=O)C=C1CCC1C2C(=O)C[C@@]2(C)C1CC[C@]2(O)C(=O)CO (stereo not given in full)
inactive: locus YAL013W, strain DEP1, active compounds read low 0.992 | locus YAL021C, strain ccr4, active compounds read low 1.03 | locus YAL026C, strain drs2, active compounds read low 1.02 | locus YAL030W, strain snc1, active compounds read low 0.997 | locus YBL061C, strain skt5, active compounds read low 0.992 | locus YBR009C, strain hhf1, active compounds read low 1.01 | locus YBR021W, strain FUR4, active compounds read low 0.985 | locus YBR023C, strain chs3, active compounds read low 1.01 | locus YBR171W, strain sec66, active compounds read low 0.979 | locus YBR229C, strain ROT2, active compounds read low 0.954 | locus YBR231C, strain swc5, active compounds read low 1.01 | locus YBR279W, strain paf1, active compounds read low 1 | locus YCL011C, strain gbp2, active compounds read low 1 | locus YCL016C, strain dcc1, active compounds read low 1.01 | locus YCL029C, strain bik1, active compounds read low 0.978 | locus YCL061C, strain MRC1, active compounds read low 1 | locus YCL069W, strain vba3, active compounds read low 0.996 | locus YCR088W, strain abp1, active compounds read low 0.989 | locus YDL005C, strain med2, active compounds read low 0.981 | locus YDL035C, strain GPR1, active compounds read low 0.981 | locus YDL040C, strain nat1, active compounds read low 0.995 | locus YDL074C, strain BRE1, active compounds read low 0.965 | locus YDL101C, strain DUN1, active compounds read low 0.985 | locus YDL134C, strain PPH21, active compounds read low 0.992 | locus YDL185W, strain tfp1, active compounds read low 0.983 | locus YDL192W, strain arf1, active compounds read low 0.997 | locus YDR001C, strain nth1, active compounds read low 1 | locus YDR069C, strain doa4, active compounds read low 0.98 | locus YDR101C, strain arx1, active compounds read low 0.991 | locus YDR137W, strain rgp1, active compounds read low 1.01 | locus YDR150W, strain NUM1, active compounds read low 0.987 | locus YDR159W, strain sac3, active compounds read low 1.01 | locus YDR162C, strain NBP2, active compounds read low 0.992 | locus YDR195W, strain ref2 0.916 | locus YDR297W, strain sur2, active compounds read low 0.989 | locus YDR318W, strain mcm21, active compounds read low 0.996 | locus YDR334W, strain swr1, active compounds read low 0.999 | locus YDR335W, strain msn5, active compounds read low 0.997 | locus YDR388W, active compounds read low 0.986 | locus YDR392W, strain spt3, active compounds read low 1.05 | locus YDR502C, strain sam2, active compounds read low 0.989 | locus YEL003W, strain gim4, active compounds read low 1 | locus YEL037C, strain rad23, active compounds read low 0.996 | locus YEL061C, strain CIN8 (second series), active compounds read low 0.997 | locus YEL061C, strain CIN8, active compounds read low 0.985 | locus YER015W, strain faa2, active compounds read low 0.996 | locus YER016W, strain bim1, active compounds read low 1.01 | locus YER110C, active compounds read low 0.966 | locus YER111C, strain swi4, active compounds read low 0.981 | locus YER155C, strain BEM2 (second series), active compounds read low 0.973 | locus YER155C, strain BEM2, active compounds read low 1 | locus YER167W, strain BCK2, active compounds read low 0.991 | locus YFR010W, strain ubp6, active compounds read low 0.984 | locus YGL078C, strain dbp3, active compounds read low 0.984 | locus YGL086W, strain mad1, active compounds read low 0.995 | locus YGL167C, strain pmr1, active compounds read low 0.991 | locus YGL173C, strain kem1, active compounds read low 0.994 | locus YGL227W, strain vid30, active compounds read low 0.999 | locus YGL240W, strain doc1, active compounds read low 0.978 | locus YGL248W, strain PDE1, active compounds read low 0.978 | locus YGL253W, strain hxk2, active compounds read low 0.992 | locus YGR078C, strain PAC10, active compounds read low 0.988 | locus YGR135W, strain pre9, active compounds read low 0.997 | locus YGR252W, strain gcn5, active compounds read low 0.95 | locus YHR013C, strain ard1, active compounds read low 0.999 | locus YHR027C, strain rpn1, active compounds read low 1 | locus YHR030C, strain SLT2, active compounds read low 0.997 and 1.02 | locus YHR079C, strain IRE1 (second series), active compounds read low 0.998 | locus YHR079C, strain IRE1, active compounds read low 1.05 | locus YHR094C, strain hxt1, active compounds read low 0.988 | locus YHR129C, strain ARP1, active compounds read low 0.963 | locus YHR142W, strain chs7, active compounds read low 0.972 | locus YHR200W, strain rpn10, active compounds read low 0.986 | locus YIL066C, strain RNR3, active compounds read low 0.98 | locus YIL073C, strain SPO22, active compounds read low 1.01 | locus YIL125W, strain kgd1, active compounds read low 0.993 | locus YIR030C, strain dcg1, active compounds read low 0.987 | locus YJL092W, strain hpr5, active compounds read low 1 | locus YJL095W, strain BCK1 (second series), active compounds read low 1.01 | locus YJL095W, strain BCK1, active compounds read low 0.982 and 1.03 | locus YJL115W, strain asf1, active compounds read low 0.988 | locus YJL129C, strain trk1, active compounds read low 0.978 | locus YJL134W, strain LCB3, active compounds read low 0.995 | locus YJL154C, strain vps35, active compounds read low 1 | locus YJL164C, strain tpk1, active compounds read low 1.02 | locus YJL166W, strain qcr8, active compounds read low 0.976 | locus YJL168C, strain set2, active compounds read low 0.992 | locus YJL187C, strain SWE1 (second series), active compounds read low 0.984 | locus YJR043C, strain POL32, active compounds read low 1 | locus YJR066W, strain TOR1, active compounds read low 0.976
